# ELG1 DNA repair – inhibitors of ELG1-dependent DNA repair in HEK293T cells; HEK293T ELG1-luciferase reporter, luminescence, 16 h; DNA damage induced by 5-fluorouridine; Potency, µM (top dose mostly 46.1 µM), without a hit: at the top dose activity change, negative = inhibition, hits mostly inhibitors; 2.3% of 330,000 active; further: potency means the concentration at half of the fitted maximal effect; nearly all actives have a fitted effect of over 55% in size
#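 HEK293T cells expressing luciferase-tagged ELG1 (2,000/well) received 5-Fluorouridine plus compound or DMSO for 16 hr at 37 °C. Luciferase was read by ONE-Glo luminescence after 30 min at room temperature.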
# Coupling enz – inhibits coupling enzyme system, counter-screen for aldolase hits. coupling enzyme system counterscreen, AmpLite Red fluorescence. 0.67% of 290,000 active. AID 2472. activity change, negative = inhibition, % at 58.2 µM, hits read low; in the data active means activity change below about -30%
#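 Activity here indicates interference with the coupling reaction, not aldolase inhibition. Compounds at 57.5 uM final met coupling enzymes for 10 min at RT; substrate and AmpLite Red detection followed, with a 525/598 nm fluorescence read after 20 min.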
# Giardia killer – Giardia lamblia killing | AID 540267 | 0.15% of 340,000 active | Giardia lamblia trophozoite viability | activity change, % at 7.66 µM, hits read low; in the data active means activity change below about -80%; inconclusive means between about -30% and that limit;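 further: parasites exposed to compound for two days anaerobically before the ATP read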
#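 Viability, read as ATP luminescence: trophozoites at 100 cells/well, compound added, 48 hrs anaerobic at 37 deg C, then 15-30 min room-temperature development before reading.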
# Sfp PPTase inh – blocks B. subtilis Sfp PPTase activity; Q9F4F7; Biochemical Sfp PPTase activity, qHTS; Potency, µM, without a hit: largest response in the series, negative = inhibition, actives largely listed as inhibitors; 3.5% of 310,000 active; AID 1490;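 further: the enzyme is Sfp with the accession as filed and its product quenches rhodamine fluorescence; potency means the concentration at half of the fitted maximal effect; 0% = enzyme reaction without inhibitor and -100% = no enzyme wells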
#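 Sfp 15 nM + cpd, 15 min RT; start w/ rhodamine-CoA 5 uM, BHQ-2-YbbR 12.5 uM (final); 50 mM Hepes pH 7.6, 10 mM MgCl2, 0.01% NP-40, 0.01% BSA; read 525/598 nm at 0 and 30 min.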
# * marks the source's active call; other numbers are inactive results; ? = inconclusive; nt = not tested or not shown. Compounds with a hit are over-represented: about 5.5% of the library has one in this group of screens. Unless noted, the call rests on the fitted dose curve; in most records, active means well fitted curve in the direction sought with a large enough effect; inconclusive means small, poorly fitted or top-dose-only effect, or another doubt; inactive means no such curve, though single readings can be large; an effect the other way counts as inactive or inconclusive. Unless noted, on the % scale 0 is the no-effect control and ±100 the full control effect.
SMILES,ELG1 DNA repair,Coupling enz,Giardia killer,Sfp PPTase inh
COc1ccnc(CSC(N)=Nc2ccccc2OC)c1,22%,0,29,32µM*
COc1ccc(-c2nnc3n2N=C(c2c(OC)cccc2OC)CS3)cc1OC,nt,3,nt,9%
Cc1cc(CNC(=O)c2cccnc2Cl)c2ccccc2n1,5.2µM*,-10,-9,15%
Cc1sc2nc3ccc(N4CCCC4)nn3c(=O)c2c1C,-7%,-1,-23,25µM*
Cc1cc(C)nc(SCC(=O)Nc2ccc(S(=O)(=O)Nc3ncccn3)cc2)n1,-8%,8,-19,13µM*
COC(=O)c1sccc1NC(=O)CC1C(=O)NCCN1C(=O)Nc1ccccc1 (stereo not given),?,-2,21,5%
CNC(=S)Nc1cccc(-c2cnc3ccccc3n2)c1,?,-1,-5,1%
Cc1nn(-c2ccccc2)c(C)c1C(=O)NCc1ccccc1F,14%,-2,15,8%
CC(c1nc2ccccc2c(=O)[nH]1)N1CCCN(S(=O)(=O)c2ccc(F)cc2)CC1 (stereo not given),?,nt,6,nt
CC(C)c1ccc(C2CC(=O)N3CN(C)CSC3=C2C#N)cc1 (stereo not given),-3%,-6,0,4.5µM*
COc1ccc(Cn2c(O)c(C=Nc3ccccc3)c3ccccc3c2=O)cc1,-24%,-3,-6,3%
Cc1c(N=NC2=C(O)CC(C)(C)CC2=O)c(=O)n(-c2ccccc2)n1C,?,-7,-3,40µM*
Cc1ccc(S(=O)(=O)CCC(=O)OCC(=O)NCC(=O)Nc2c(C)cc(C)cc2C)cc1,14%,nt,-6,nt
COc1ccc(C2=NO[C@@H]3C(=O)N(c4ccc5c(c4)OCCO5)C(=O)[C@H]23)cc1OC,?,-7,-11,12%
COc1ccc(-c2nn(-c3ccccc3)cc2C(=O)NC(=S)N2CCOCC2)cc1OC,21µM*,nt,-4,nt
COc1cc(CNc2ncnc3c2[nH]c2ccc(C)cc23)cc(OC)c1,21µM*,-2,-17,?
CCOc1ccccc1CNC(=O)Cn1ccc2cc(S(=O)(=O)N3CCC(C)CC3)ccc21,-11%,2,10,21%
CCOC(=O)c1cn2nc(SCc3ccccc3)nc2nc1C,?,2,-17,-16%
COc1ccc(CCNC(=O)C2c3ccccc3C(=O)N2CCC(C)C)cc1OC (stereo not given),?,2,10,-7%
CN(C)CCCNC(=O)C(=O)NCC1OCCN1S(=O)(=O)c1cccs1 (stereo not given),11%,nt,-5,79µM*
COc1ccc(-c2cc(C)nc(SCC(=O)c3cccc([N+](=O)[O-])c3)n2)cc1,21µM*,-1,-1,6%
Cc1cc(C)n(C(=O)Cc2cn3ccsc3n2)n1,-5%,-1,-12,89µM*
Oc1ccc(-c2csc(Nc3ncccn3)n2)c(O)c1,?,2,-3,50µM*
O=C(c1ccc(Cl)c(S(=O)(=O)N2CCCC2)c1)N1CCN(c2ccccn2)CC1,?,-1,-4,-2%
CCCCNC(=O)NS(=O)(=O)c1ccc(C(=O)O)cc1,nt,-1,nt,20%
SMILES,ELG1 DNA repair,Coupling enz,Giardia killer,Sfp PPTase inh
Cc1cc(Cl)n2c(nc3ccccc32)c1C#N,21µM*,0,0,-3%
Cn1cnc([N+](=O)[O-])c1Sc1nc(N)nc2c1ncn2C1CC(O)C(CO)O1 (stereo not given),nt,nt,7,nt
CC[C@H](C)[C@@H]1NC(=O)[C@H]([C@@H](C)CC)NC(=O)[C@@H](CC(C)C)NC(=O)[C@H](Cc2ccccc2)NC(=O)[C@H](Cc2ccccc2)NC(=O)[C@@H]2CCCN2C(=O)[C@@H]2CCCN2C(=O)[C@H](C(C)C)NC(=O)[C@H](CC(C)C)NC1=O,?,nt,8,nt
COc1cc(C/C=C/c2ccccc2)c(OC)cc1O,nt,-51*,nt,-40%
COCCNC(=O)c1c(N)n(CCC2=CCCCC2)c2nc3ccccc3nc12,?,-11,9,-12%
C=CS(=O)(=O)c1ccc(Oc2ccc(S(=O)(=O)C=C)cc2)cc1,2.6µM*,1,2,?
CC1(C)Cc2c(sc(NC(=O)C(C)(C)C)c2C#N)C(C)(C)N1,20%,0,9,-8%
Cc1ccccc1N(Cc1cc(=O)[nH]c2ccccc12)C(=O)CCl,10µM*,-2,nt,-16%
Cc1ccc2cc(CN(Cc3ccco3)S(=O)(=O)c3c(C)ccc4nsnc34)c(=O)[nH]c2c1,?,-4,-7,16µM*
CC1CCc2c(sc(NC(=O)c3nc4ncccn4n3)c2C#N)C1 (stereo not given),?,3,-1,22µM*
CCOC(=O)c1c(NC(=O)c2ccoc2C)sc(C)c1C,-22%,1,-12,?
CCCSS/C(CCO)=C(/C)N(C=O)Cc1cnc(C)nc1N,nt,nt,nt,56µM*
O=C(COC(=O)C1CC2CCCC(C1)C2=O)Nc1ccccc1 (stereo not given),25%,nt,20,nt
CC1Sc2ccc(S(=O)(=O)CCC(=O)N3CCN(c4cccc(Cl)c4)CC3)cc2NC1=O (stereo not given),13µM*,nt,27,-2%
CN(C)C(=O)c1ccc(-c2cc(-n3ccnc3)ncn2)cc1,nt,3,nt,-26%
C=CCn1c(SCC(=O)N(C)C2CCS(=O)(=O)C2)nnc1-c1ccccc1 (stereo not given),8%,nt,21,nt
CCOC(=O)Cc1nnc(NC(=O)C2CCCCC2)s1,8%,-1,?,18%
COCCNC(=O)CSc1nc2ccc(N3CCOCC3)cc2c(=O)n1CCc1ccccc1,-28%,-44*,17,?
O=C(Sc1cccc2cccnc12)c1ccc(F)cc1,?,-3,nt,?

# Screening data: PubChem, National Center for Advancing Translational Sciences (NCATS)
